# Data: the supplement of paper PMC8728848
# The entries come from a sample that favours the strongest signals as a whole.
# B1: PX9961V-pdi-562-26-562 (Parabacteroides distasonis) (protein)
# chain: EIFSEITTDNYYQNSNNIYAALVNNYAKAFSTGWSDARYFLQEVTADQLMIPTRGKHGYNGGEYVRLHEHKWTVEENFVYNGWAAPFQGIALCNNTLSDFENLDFSTFKLTEETKNEYIAELRALRVWNYMFLIDFFRHVPIVTDIEEVKAQSTPLEVFNFMESELLAILPDLPKNRGVSRFDQAGVASILVRLYLNAEKWIGISKYDECEQMAQAILDGKYGEYSIDPDYRGPFRSGINGYRSKENIMEFAIKKNYFEASWLYNMWMHYQDRYSLDNDWQGWNGGNLAPSRDLYGNLYQDKLGMPFEKFPDGDIRKKAFRVISNDGDYEGFFLMGTQYKFDYEKGYGFTDEVITGTEEYNGKPLVYVDQVGRFSEGETGLAKGSHVIYGEENTGYRLIKFPWLPQSKDLFQMNSIPEIRLAEIYYSLAECKYRSGDKIGAARLLDVVRKRYYKAEDWSKFSYESNISKLTDDEFVDELGREFIGERHRRIDLIRWNRFSEGAWWDKTPDATNQDVFPIPYRALNANPLLKQTTAGF
# Experiments:
# Test in all cases: glycan array binding signal (z-score within array); higher = stronger binding
# Conditions in all cases: glycan notation: IUPAC condensed, linker removed
# [1] = molecular target: Fuc(a1-2)Gal(b1-3)GlcNAc(b1-3)GalNAc
# How it was run: (§1)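 Columns mapping to the same glycan were averaged after glycan names were converted to IUPAC-condensed notation. The data come from 3228 arrays in the Consortium for Functional Glycomics database, limited to those with an available protein sequence. Binding is reported as a within-array Z-score averaged across arrays of one protein sequence and across linkers.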
# [2] = molecular target: Fuc(a1-2)Gal(b1-3)GlcNAc(b1-3)[Fuc(a1-2)Gal(b1-3)GlcNAc(b1-6)]GalNAc
# How it was run: as §1
# [3] = molecular target: Fuc(a1-2)Gal(b1-4)GlcNAc(b1-2)[Fuc(a1-2)Gal(b1-4)GlcNAc(b1-4)]Man(a1-3)[Fuc(a1-2)Gal(b1-4)GlcNAc(b1-2)Man(a1-6)]Man(b1-4)GlcNAc(b1-4)GlcNAc
# How it was run: as §1
# [4] = molecular target: Fuc(a1-2)Gal(b1-4)[Fuc(a1-3)]GlcNAc(b1-2)[Fuc(a1-2)Gal(b1-4)[Fuc(a1-3)]GlcNAc(b1-4)]Man(a1-3)[Fuc(a1-2)Gal(b1-4)[Fuc(a1-3)]GlcNAc(b1-2)Man(a1-6)]Man(b1-4)GlcNAc(b1-4)GlcNAc
# How it was run: as §1
# [5] = molecular target: Fuc(a1-2)[Gal(a1-3)]Gal(b1-3)GlcNAc(b1-2)Man(a1-3)[Fuc(a1-2)[Gal(a1-3)]Gal(b1-3)GlcNAc(b1-2)Man(a1-6)]Man(b1-4)GlcNAc(b1-4)GlcNAc
# How it was run: as §1
# [6] = molecular target: Fuc(a1-2)[Gal(a1-3)]Gal(b1-4)Glc
# How it was run: as §1
# [7] = molecular target: Fuc(a1-2)[Gal(a1-3)]Gal(b1-4)GlcNAc(b1-2)Man
# How it was run: as §1
# [8] = molecular target: Fuc(a1-2)[Gal(a1-3)]Gal(b1-4)GlcNAc(b1-2)Man(a1-3)[Fuc(a1-2)[Gal(a1-3)]Gal(b1-4)GlcNAc(b1-2)Man(a1-6)]Man(b1-4)GlcNAc(b1-4)GlcNAc
# How it was run: as §1
# [9] = molecular target: Fuc(a1-2)[GalNAc(a1-3)]Gal(b1-3)GlcNAc(b1-2)Man(a1-3)[Fuc(a1-2)[GalNAc(a1-3)]Gal(b1-3)GlcNAc(b1-2)Man(a1-6)]Man(b1-4)GlcNAc(b1-4)GlcNAc
# How it was run: as §1
# [10] = molecular target: Fuc(a1-2)[GalNAc(a1-3)]Gal(b1-4)GlcNAc(b1-2)Man(a1-3)[Fuc(a1-2)[GalNAc(a1-3)]Gal(b1-4)GlcNAc(b1-2)Man(a1-6)]Man(b1-4)GlcNAc(b1-4)GlcNAc
# How it was run: as §1
# [11] = molecular target: Fuc(a1-2)[GalNAc(a1-3)]Gal(b1-4)[Fuc(a1-3)]GlcNAc
# How it was run: as §1
# [12] = molecular target: Fuc(a1-2)[GalNAc(a1-3)]Gal(b1-4)[Fuc(a1-3)]GlcNAc(b1-3)GalNAc
# How it was run: as §1
# [13] = molecular target: Fuc(a1-3)GlcNAc
# How it was run: as §1
# [14] = molecular target: Fuc(a1-3)[Gal(b1-4)]GlcNAc6S
# How it was run: as §1
# [15] = molecular target: Fuc(a1-4)GlcNAc
# How it was run: as §1
# [16] = molecular target: Fuc(b1-3)GlcNAc
# How it was run: as §1
# [17] = molecular target: Gal(a1-3)Gal
# How it was run: as §1
# [18] = molecular target: Gal(a1-3)Gal(b1-3)GlcNAc(b1-2)Man(a1-3)[Gal(a1-3)Gal(b1-3)GlcNAc(b1-2)Man(a1-6)]Man(b1-4)GlcNAc(b1-4)GlcNAc
# How it was run: as §1
# [19] = molecular target: Gal(a1-3)Gal(b1-3)[Fuc(a1-4)]GlcNAc(b1-2)Man(a1-3)[Gal(a1-3)Gal(b1-3)[Fuc(a1-4)]GlcNAc(b1-2)Man(a1-6)]Man(b1-4)GlcNAc(b1-4)GlcNAc
# How it was run: as §1
# [20] = molecular target: Gal(a1-3)Gal(b1-4)GlcNAc
# How it was run: as §1
# [21] = molecular target: Gal(a1-4)Gal(b1-4)Glc
# How it was run: as §1
# [22] = molecular target: Gal(b1-3)GalNAc
# How it was run: as §1
# [23] = molecular target: Gal(b1-3)GlcNAc(b1-2)Man(a1-3)[Gal(b1-3)GlcNAc(b1-2)Man(a1-6)]Man(b1-4)GlcNAc(b1-4)[Fuc(a1-6)]GlcNAc
# How it was run: as §1
# [24] = molecular target: Gal(b1-3)GlcNAc(b1-3)Gal(b1-4)GlcNAc(b1-3)Gal(b1-4)GlcNAc(b1-2)[Gal(b1-3)GlcNAc(b1-3)Gal(b1-4)GlcNAc(b1-3)Gal(b1-4)GlcNAc(b1-6)]Man(a1-6)[Gal(b1-3)GlcNAc(b1-3)Gal(b1-4)GlcNAc(b1-3)Gal(b1-4)GlcNAc(b1-2)Man(a1-3)]Man(b1-4)GlcNAc(b1-4)[Fuc(a1-6)]GlcNAc
# How it was run: as §1
# [25] = molecular target: Gal(b1-3)[Fuc(a1-4)]GlcNAc(b1-6)GalNAc
# How it was run: as §1
# [26] = molecular target: Gal(b1-4)GlcNAc(b1-3)Gal(b1-4)GlcNAc(b1-2)Man(a1-3)[Gal(b1-4)GlcNAc(b1-3)Gal(b1-4)GlcNAc(b1-2)Man(a1-6)]Man(b1-4)GlcNAc(b1-4)[Fuc(a1-6)]GlcNAc
# How it was run: as §1
# [27] = molecular target: Gal(b1-4)GlcNAc(b1-3)Gal(b1-4)GlcNAc(b1-2)[Gal(b1-4)GlcNAc(b1-3)Gal(b1-4)GlcNAc(b1-6)]Man(a1-6)[Gal(b1-4)GlcNAc(b1-3)Gal(b1-4)GlcNAc(b1-2)Man(a1-3)]Man(b1-4)GlcNAc(b1-4)GlcNAc
# How it was run: as §1
# [28] = molecular target: Gal(b1-4)GlcNAc(b1-3)Gal(b1-4)GlcNAc(b1-3)Gal(b1-4)GlcNAc(b1-2)Man(a1-3)[Gal(b1-4)GlcNAc(b1-3)Gal(b1-4)GlcNAc(b1-3)Gal(b1-4)GlcNAc(b1-2)Man(a1-6)]Man(b1-4)GlcNAc(b1-4)GlcNAc
# How it was run: as §1
binder,measurement,setting,value
B1,glycan array binding signal (z-score),[1],-0.58
same,glycan array binding signal (z-score),[2],2.04
same,glycan array binding signal (z-score),[3],-0.54
same,glycan array binding signal (z-score),[4],-0.424
same,glycan array binding signal (z-score),[5],-0.108
same,glycan array binding signal (z-score),[6],-0.228
same,glycan array binding signal (z-score),[7],-0.182
same,glycan array binding signal (z-score),[8],3.45
same,glycan array binding signal (z-score),[9],-0.21
same,glycan array binding signal (z-score),[10],4.28
same,glycan array binding signal (z-score),[11],-0.369
same,glycan array binding signal (z-score),[12],7.22
same,glycan array binding signal (z-score),[13],-0.508
same,glycan array binding signal (z-score),[14],0.861
same,glycan array binding signal (z-score),[15],-0.596
same,glycan array binding signal (z-score),[16],-0.328
same,glycan array binding signal (z-score),[17],0
same,glycan array binding signal (z-score),[18],2.03
same,glycan array binding signal (z-score),[19],3.94
same,glycan array binding signal (z-score),[20],0.068
same,glycan array binding signal (z-score),[21],-0.099
same,glycan array binding signal (z-score),[22],-0.185
same,glycan array binding signal (z-score),[23],5.1
same,glycan array binding signal (z-score),[24],4.46
same,glycan array binding signal (z-score),[25],6.13
same,glycan array binding signal (z-score),[26],4.04
same,glycan array binding signal (z-score),[27],4.58
same,glycan array binding signal (z-score),[28],4.36
